Rows were chosen to be rich in hits. Some 2.4% of all compounds tested hit in one or more screens of this group.
FEN1 inh = inhibitors of human flap endonuclease 1 | Potency, µM (doses to about 114 µM), inactives show top-dose activity change, negative = inhibition, hits mostly inhibitors | Recombinant FEN1 flap cleavage, fluorescence, 15 min | P39748 | 0.35% of 390,000 active; further: on the % scale 0 is the no-effect control and ±100 the full control effect; nearly all actives have a fitted effect of over 65% in size
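Compounds are tested as a concentration series against 10 nM FEN1; after a 15 min room-temperature preincubation, 50 nM substrate starts cleavage, with plate reads at 0 and 15 min. Normalized responses are fitted by a Hill equation.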
WRN inhibitor = WRN helicase (human) inhibition; Q14191; WRN helicase unwinding, fluorescent forked duplex, kinetic; Potency, µM (series often up to 114 µM), inactives show at the top dose activity change, negative = inhibition, most hits filed as inhibitors; 0.46% of 360,000 active; AID 651768; further: on the % scale 0 is the no-effect control and ±100 the full control effect; nearly all actives have a fitted effect of over 55% in size
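Kinetic red-fluorescence monitoring (525/598 nm) tracks WRN helicase activity after 100 nM fluorophore-quencher forked duplex and 2 mM ATP are added to 20 nM enzyme pretreated 15 min at room temperature with compound.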
POLH inh = blocks human DNA polymerase eta activity | 1.2% of 390,000 active | Potency, µM (doses to about 114 µM), for inactives: at the top dose activity change, negative = inhibition, hits mostly inhibitors | recombinant Pol eta, fluorescent DNA replication assay | Q9Y253; further: on the % scale 0 is the no-effect control and ±100 the full control effect
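Pol eta at 10 nM preincubated with compounds 15 min at room temperature; reaction started with fluorescent substrate (50 nM final) and read kinetically at 0 and 10 min.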
Pol kappa inh = DNA polymerase kappa (human) inhibition. Q9UBT6. purified Pol kappa, fluorescent DNA synthesis assay, 10 min. Potency, µM (doses to about 107 µM), without a hit: at the top dose activity, negative = inhibition, usual class: inhibitors. 0.53% of 400,000 active; further: on the % scale 0 is the no-effect control and ±100 the full control effect
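Here, compound and 10 nM enzyme are combined for 15 min at room temperature; adding 50 nM substrate (final) starts DNA synthesis, tracked by fluorescence at 0 and 10 min against buffer-only wells.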
Pol iota inh = inhibitors of human DNA polymerase iota; Q9UNA4; Pol iota fluorescent replication assay, 10 min; Potency, µM (highest dose often 115 µM), without a hit: at the top dose activity, negative = inhibition, most hits filed as inhibitors; 1% of 390,000 active; AID 588590
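Pol iota at 10 nM preincubated 15 min with compounds at room temperature; reaction started with fluorescent substrate, 50 nM final. Fluorescence read kinetically at 0 and 10 min; buffer-only wells as negative control.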
Pol beta inh = blocks human DNA polymerase beta activity; P06746; Pol beta primer extension/strand displacement, fluorescence kinetic; Potency, µM (titrated, usually from 114 µM), for the others: top-dose activity change, negative = inhibition, hits mostly inhibitors; 1.3% of 340,000 active; AID 485314; further: on the % scale 0 is the no-effect control and ±100 the full control effect
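Pol beta (10 nM) and compounds were preincubated 15 min at room temperature, then 50 nM substrate (final) started primer extension/strand displacement. Reads were taken at 0 and 10 min; concentration-response data were fitted to a four-parameter Hill equation.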
* marks the source's active call; other numbers are inactive results; ? = inconclusive; · = not tested or not shown; ! = not confirmed by another sample; [ ] = remark or other dose. The call rests on the fitted dose curve; in most records, active means well fitted curve in the direction sought with a large enough effect; inconclusive means small, poorly fitted or top-dose-only effect, or another doubt; inactive means no such curve, though single readings can be large; an effect the other way counts as inactive or inconclusive. Potency means the concentration at half of the fitted maximal effect.

SMILES	FEN1 inh	WRN inhibitor	POLH inh	Pol kappa inh	Pol iota inh	Pol beta inh
O=S(=O)(c1cccc2ccccc12)N1CCN(c2nc(-c3cccs3)nc3ccccc23)CC1	10%	·	·	-14%	-10%	·
CC1(C)CC(=O)c2cc(-c3nc(-c4ccc(F)cc4)cs3)c(=O)[nH]c2C1	-7%	·	3%	-7%	9%	-9%
O=C(O)c1ccc(-n2c(O)c(C=C3N=c4ccccc4=N3)sc2=S)cc1	0%	-6%[11.6 µM]	-23%	?	2.2µM*	12%
Clc1ccc(Nc2nc(NCc3ccco3)nc3nccnc23)cc1	-4%	·	·	0%	25%	·
N#CC1=C(N)OC2=C(CCC/C2=C/c2ccoc2)C1c1ccoc1 (configuration not stated)	·	·	·	·	·	14µM*
N[C@@H](Cc1cc(I)c(Oc2ccc(O)cc2)c(I)c1)C(=O)O	·	·	·	2%[19.4 µM]	·	·
Cc1cc(C)nc(SCc2ccc(C(=O)N/N=C/c3ccco3)cc2)n1	-1%	7%	-4%	-3%	100%	14µM*
CN(C)c1ccc(CCc2ccnc3ccccc23)cc1	-5%	·	·	-15%	3%	·
O=c1cnc2cncnc2n1Cc1ccccc1	·	·	·	0%[60.1 µM]	·	·
COc1cc(/C=C2/SC(=Nc3ccc(O)cc3)NC2=O)ccc1O	-33%	50µM*	32µM*	?	?	20µM*
O=C1C(c2ccc(F)cc2)N(CCc2ccccc2)C(=O)CN1C1CCCCCC1 (configuration not stated)	-6%	·	-20%	-8%[60.1 µM]	0%	14%
CS(=O)(=O)N1CCN(c2ccc([N+](=O)[O-])c(NCc3ccccc3)c2)CC1	0%	6%	-12%	-3%	-2%	5%
COc1ccc(S(=O)(=O)c2c(N)n(Cc3ccco3)c3nc4ccccc4nc23)cc1	?	35µM*	7.9µM*	25µM*	7.9µM*	?
O=C1NN(c2ccccc2)C(=O)/C1=C\c1cccn1-c1ccc(Cl)c([N+](=O)[O-])c1	2%	-11%[57.1 µM]	20µM*	?	?	?
CCCCSCCCNC(=O)c1c[nH]c2ccc(S(=O)(=O)Nc3cccc(OC)c3)cc2c1=O	13%	·	-29%	-23%[60.1 µM]	?	?
O=C(N/N=C/c1ccc(OC(=O)c2cccs2)cc1)c1ccc(F)cc1	-17%	-7%	?	-17%	9%	18µM*
O[N+]1=CC=CCC1=S.On1ccccc1=S.[Zn]	·	·	·	-4%[60.1 µM]	·	·
C=C1CCN(C(C)C(=O)OCc2ccc(C)cc2)S(=O)(=O)c2ccccc21 (configuration not stated)	-23%	·	·	1%	38%	·
FC(F)(F)c1cccc(N2CCC(N=CN3CCCCCC3)=N2)c1	10%	0%[57.1 µM]	89µM*	-12%	-12%	9%
Cc1nnc(SCC(=O)Nc2sccc2C#N)s1	?	?	25µM*	50µM*	40µM*	32µM*
Cc1ccc2nc(-c3ccc(SCC(=O)Nc4ccc5c(c4)OCCO5)nc3)[nH]c2c1	0%	0%	?	-30%	?	14µM*
Cc1c(C(=O)O)oc2c1-c1nn(Cc3ccc(Cl)cc3)cc1CC2	-11%	·	·	-34%	?	25µM*
O=C(O)CC(Sc1n[nH]c(=S)s1)C(=O)O (configuration not stated)	12%	4%	25%	-21%	?	25µM*
C[C@@H]1O[C@@H](O[C@@H]2C(=O)c3c(O)cc(O)cc3O[C@H]2c2ccc(O)c(O)c2)[C@H](O)[C@H](O)[C@H]1O	-6%	-16%	1%	-31%	-18%	·
COc1ccccc1CNc1cc(-c2ccoc2)ncn1	·	·	·	0%[60.1 µM]	·	·
SMILES	FEN1 inh	WRN inhibitor	POLH inh	Pol kappa inh	Pol iota inh	Pol beta inh
Cc1ccc(C)c(NC(=O)CN2CCSc3ccc(S(=O)(=O)N4CCCC4)cc32)c1	-4%	·	-8%	-10%[60.1 µM]	-2%	0%
Cc1c(-c2nsc(NC(=O)c3cccs3)n2)nnn1-c1ccc(Br)cc1	13%	·	?	-21%	?	3.2µM*
CC(C)S(=O)(=O)C1=NSC2=NC(=O)/C(=C\c3ccc(-c4ccccc4)o3)C(=N)N21	?	?	18µM*	?	-12%	79µM*
COc1ccc(C(NC(=O)/C=C\c2ccco2)c2ccc(OC)c(OC)c2)cc1 (configuration not stated)	-6%	-4%	?	-18%	?	?
CC(=O)Nc1ccc(SC[C@H](Cc2ccccc2)N2CC[C@@H](N)CCC2=O)cc1	17%	·	·	-22%	4%	·
CC1(C)C(O)CC[C@]2(C)C1CC[C@@]1(C)C2C(=O)C=C2[C@@H]3C[C@@](C)(C(=O)O)CC[C@@]3(C)CCC21C (some centres not stated)	·	·	·	-6%[60.1 µM]	·	·
CC1CCc2c(sc(NC(=O)CSc3ncn[nH]3)c2C#N)C1 (configuration not stated)	-6%	0%	-13%	2%	33%	3%
Cc1cc(C)n(/N=C/c2ccco2)c(=O)c1C#N	-2%	-3%	-16%	-13%	?	40µM*
COc1cc(/C=C(/C(=O)O)c2ccc(-c3ccccc3)cc2)cc(OC)c1OC	-1%	-22%	?	-11%	27%	50µM*
O=S1(=O)CCOC[C@H](c2ccccc2)N1Cc1ccc(Cl)cc1Cl	-27%	·	·	-10%	-4%	·
CCC(=O)Nc1nnc(SCc2cc(=O)c3cc(C)ccc3[nH]2)s1	-3%	·	6%	-7%[60.1 µM]	-16%	-11%
Cc1ccc(NC(=O)CSc2nnc3c(n2)[nH]c2ccccc23)cc1	11%	3%	-17%	-6%	26%	11%
O=[N+]([O-])c1ccc(Cl)c(S(=O)(=O)Nc2ccc(-c3ccc(N4CCCC4)nn3)cc2)c1	-1%	-6%[11.6 µM]	45µM*	-9%	?	·
Cc1ccccc1Nc1nn2c(=O)c3ccc(C(=O)NCC(C)c4ccccc4)cc3nc2s1 (configuration not stated)	-12%	·	-9%	-18%	20%	1%
COc1ccc2cc3c(N)nn(C(=O)c4ccc(OC)c(OC)c4)c3nc2c1	-2%	·	?	-7%	-3%	16µM*
NC(=O)c1cc([N+](=O)[O-])ccc1NCCc1ccccc1	11%	-11%	-7%	-5%	28%	15%
Cc1cc(C(=O)NNS(=O)(=O)c2cc(C(=O)O)ccc2Cl)c(C)n1-c1ccccc1	9%	-15%	22µM*	?	?	·
Cc1ccc(NC(=O)c2sc3nc[nH]c(=O)c3c2C)cc1C	7%	·	15%	-4%[60.1 µM]	16%	2%
COc1ccc(C(=O)C[n+]2ccc(Cl)c3ccc(Cl)cc32)cc1	-7%	·	·	0%	-11%	·
O=C(/C=C/c1ccco1)NC(=S)Nc1ccccn1	12%	-8%	4%	-24%	-6%	40µM*
Cc1ccc(Nc2nnc(SC/C(O)=C(\C#N)c3nc4ccccc4[nH]3)s2)c(C)c1	-7%	-26%	32µM*	-30%	?	-13%
CN1CCN(c2ncc3nc(-c4cccs4)c(=O)n(Cc4cccs4)c3n2)CC1	·	·	·	-17%[60.1 µM]	·	·
S=c1nc(-c2ccc(Cl)cc2)[nH][nH]1	4%	-18%	-6%	0%	24%	2%

Source: PubChem
